Most compounds without a hit are left out; they make up all but 2.9% or so of the library.
H9c2 protect: modulators protecting cardiomyocytes from myocardial damage. H9c2 cardiomyocytes, H2O2 injury protection, ATPLite, 2 h. protection from H2O2 cell death, % at 20 µM. hit rate 0.63% among 360,000;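 active means compounds giving at least 50% protection of heart cells from peroxide-induced death in the single-dose screen, raw or plate-pattern-corrected value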;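 further: 0% = DMSO wells with peroxide and 100% = DMSO wells without peroxide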
sPLA2-III inh: Blocks human group III sPLA2 activity; Q9NZ20; QFRET BODIPY PC-A2 liposome hydrolysis, fluorescence; hit rate 0.56% among 370,000; inhibition, % at 12.2 µM;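 active means inhibition above mean plus 3 SD of compounds lying within the high and low control bounds, cut at about 19% in these data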;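 further: 0% = median of test compound wells and 100% = no enzyme DMSO wells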
Target sequence (Q9NZ20 whole entry, looked up): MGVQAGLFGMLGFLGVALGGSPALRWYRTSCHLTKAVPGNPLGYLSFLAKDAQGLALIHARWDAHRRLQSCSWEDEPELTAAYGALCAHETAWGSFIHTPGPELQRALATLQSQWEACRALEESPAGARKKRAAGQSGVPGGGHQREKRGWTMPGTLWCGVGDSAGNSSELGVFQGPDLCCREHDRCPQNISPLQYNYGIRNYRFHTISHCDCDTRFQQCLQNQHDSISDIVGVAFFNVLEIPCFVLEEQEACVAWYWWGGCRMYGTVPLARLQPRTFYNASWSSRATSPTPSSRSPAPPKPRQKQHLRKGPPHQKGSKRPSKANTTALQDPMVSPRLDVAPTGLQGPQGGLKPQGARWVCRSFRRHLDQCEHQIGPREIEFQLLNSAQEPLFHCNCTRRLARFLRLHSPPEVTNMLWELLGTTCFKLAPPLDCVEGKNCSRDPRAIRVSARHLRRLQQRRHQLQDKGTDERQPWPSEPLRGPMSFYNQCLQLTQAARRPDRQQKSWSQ
ABHD5 PLIN5 PPI: ABHD5-PLIN5 protein interaction inhibition. hit rate 0.78% among 360,000. Split G. princeps luciferase complementation, luminescence, 4 h. inhibition, % at 4 µM. AID 602281;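 active means inhibition above the mean inhibition across every tested compound plus 3 SD, cut at about 22% in these data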;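 further: 0% = DMSO only wells and the 100% control is not disclosed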
Myeloid diff MLP: compounds promoting myeloid differentiation; calls only at 10 µM; hit rate 1% among 360,000; AID 624256; ER-HoxA9 myeloid progenitors, lysozyme-GFP differentiation, flow cytometry;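 active means normalized GFP-positive differentiation at or above the plate's own cutoff, the solvent-only control mean plus 3 SD; inconclusive means no clear call, values can overlap the other calls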;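 further: cells exposed to compound for four days before flow analysis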
DAGLB inh: diacylglycerol lipase beta (human) inhibition; inhibition, % at 5.17 µM; HEK293T DAGLB membrane lysate, EnzChek fluorogenic substrate; hit rate 0.059% among 340,000; Q8NCG7; in the data active means inhibition above about 34%;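 further: 0% = enzyme with vehicle and 100% = wells lacking enzyme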
Rtt109 HAT inh: C. albicans Rtt109 histone acetyltransferase inhibition; Q5AAJ8; purified Rtt109/Vps75, ThioGlo CoA-SH fluorescence, 4 h; inhibition, % at 34.9 µM; hit rate 0.16% among 330,000; AID 540336;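 active means inhibition of at least 50% in every replicate; inconclusive means best replicate reaches 50% inhibition but some replicates fall short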
Myeloid diff CP1: promotes myeloid progenitor differentiation; shares compounds with Myeloid diff MLP; ER-HoxA9 myeloid progenitors, GFP/Mac1 double-positive flow; calls only; hit rate 2% among 2,300; AID 651706;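 active means share of green or green-and-red cells above 9 and 9% in run 1 or 4 and 3% in run 2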
GFP autofluor: counter-screen for myeloid differentiation promoters: compound fluorescence; AID 651707; shares compounds with Myeloid diff MLP; hit rate 7.4% among 2,300; ER-HoxA9 myeloid progenitors, no estrogen, GFP autofluorescence flow cytometry; vehicle wells 0%, positive control 100%; fluorescence response, % (test concentration not listed);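 active means over 5% cells positive for green fluorescent reporter, or over 2% positive for both it and APC stain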;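 further: range taken on the double positive population between DMSO and positive control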
* = called active by the depositor; i = inactive; ? = inconclusive; · = no result given; + = active, no number.

SMILES	H9c2 protect	sPLA2-III inh	ABHD5 PLIN5 PPI	Myeloid diff MLP	DAGLB inh	Rtt109 HAT inh	Myeloid diff CP1	GFP autofluor
CCCn1c(NC(=O)CCS(=O)(=O)c2ccc(C)cc2)nc2ccccc21	6	0	-4	+	-2	-4	i	27*
COc1ccc2[nH]c3c(c2c1)CCNC3c1ccc([N+](=O)[O-])o1 (stereo unspecified)	60*	-8	7	+	1	-4	i	99*
Cc1ccc(S(=O)(=O)N(C)C)cc1NC(=S)NCCc1ccccn1	-2	5	1	i	3	8	i	0
CC(C)CSc1ncnc2c1oc1nc3c(cc12)COC(C)(C)C3	7	3	3	i	-3	-1	i	2
COc1cc(/C=C(\C#N)C(N)=O)ccc1OS(=O)(=O)c1ccc(C)cc1	23	12	0	i	-4	-23	·	·
COc1ccc2sc3c(=O)[nH]c4ccccc4c3c2c1	2	0	1	+	4	7	i	0
CCCCN(C)C(=O)c1sc(=O)n(Cc2c(C)noc2C)c1C	2	8	1	i	·	·	·	·
Oc1ccc(/C=N/NC(=S)Nc2cccnc2)cc1	-12	1	-4	i	4	-11	i	0
CCN=C1S/C(=C\c2cc(Cl)c(OC)c(OC)c2)C(=O)N1CC	2	1	4	i	-4	-3	·	·
CCC(=O)Nc1cccc(NC(=O)c2ccccc2Cl)c1	7	0	2	i	0	1	i	0
COc1ccc(C(=O)n2c(-c3ccco3)nc3ccccc32)cc1	-2	-4	0	?	-5	7	·	·
CCN(C(=O)COC(=O)c1n[nH]c2ccccc12)C1CCS(=O)(=O)C1 (stereo unspecified)	7	-4	0	i	0	2	·	·
COc1ccc(OC)c(-n2c(O)cnc2Nc2nc(C)cc(C)n2)c1	8	5	3	i	2	-10	i	0
Cc1cc(OCC[N+]2(C)CCCCC2)nc2ccccc12	1	0	4	i	1	0	i	0
Cn1cnnc1Sc1nc2ccccc2nc1NS(=O)(=O)c1ccccc1	5	-4	-6	i	5	-1	i	0
Cc1cc2cc(C(c3nnnn3CC3CCCO3)N3CCCc4ccccc43)c(=O)[nH]c2cc1C (stereo unspecified)	1	0	-27	i	0	5	i	0
CCOC(=O)/C(=N\Nc1ccc(C(C)=O)cc1)c1csc(Nc2ccccc2)n1	-11	6	1	+	-2	-22	i	1
COc1ccc(C(C(=O)NC(C)(C)C)N(C(=O)CNC(=O)c2cccs2)c2ccc(C)cc2)cc1OC (stereo unspecified)	-2	-2	1	i	2	2	·	·
COc1ccc(CN(C(=O)c2ccc(-c3ccccc3)[nH]2)C(C(=O)NC(C)(C)C)c2ccncc2)cc1 (stereo unspecified)	-3	-9	15	i	0	?	·	·
Cc1ccc(N/C(N)=N/c2nc3c(c(=O)[nH]2)CCCC3)c(C)c1	27	0	0	+	0	14	i	1
CC1CCN(CCCCOc2cccc(Br)c2)CC1	4	3	3	i	0	1	·	·
CC(=O)Nc1ccc(NC(=O)C(C)O/N=C/c2cccc([N+](=O)[O-])c2)cc1 (stereo unspecified)	2	0	-1	i	3	5	i	0
O=C(O)C(CCCCN1C(=O)c2ccccc2C1=O)N1C(=O)c2ccccc2C1=O (stereo unspecified)	8	1	0	i	-4	-7	·	·
O=C(O)[C@@H]1Cc2ccccc2N1	-8	-11	0	+	2	11	i	5.4*
Cc1ccc(S(=O)(=O)NCCC(=O)Nc2ccc3c(c2)OCO3)cc1	-3	-4	8	i	-3	4	i	1
O=C(Nc1ccc(N2CCOCC2)cc1)c1ccc([N+](=O)[O-])o1	-16	11	-1	+	3	-7	i	0
Cc1ccc(NC2=NCCCCC2)cc1C	5	0	3	+	2	2	i	0
